Structures are written as SMILES. “And” between values parts separate entries of the source, which are not always exact repeats. Equal values may be shown once. The panel holds about 83,000 compounds, 20% with a hit somewhere; the sample as a whole holds those more often.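 Each cell line was grown in a 96-well plate and treated with one concentration of compound for 48 hours. Values below 10 were considered active.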 The source made the active and inactive calls.

In this test the test system is ACHN renal. Briefly: NCI-60 one-dose screen, 48 h (100 = growth as untreated, 0 = no growth, -100 = all killed). To be noted: 10 µM unless noted. The protocol:
Growth inhibition of the ACHN human tumor cell line is measured as a screen for anti-cancer activity. Cells are grown in 96 well plates and exposed to the test compound for 48 hours. Compounds are tested at a single concentration, which is 10^-5 M for most compounds. The reported endpoint is percent growth (GI% or GIPRCNT), where numbers from 0 - 100% represent growth inhibition, and numbers from -100% - 0 represent cell death. For example, a value of 40 represents 60% growth inhibition. A value of 0 means no net growth occurred over the course of the experiment. A value of -40 indicates 40% of cells at the beginning of the experiment died by the end of the experiment. A value of -100 means all cells are dead at the end of the experiment.
NCI-60 Human Tumor Cell Lines Screen was performed using the standard one-dose NCI protocol, which is described in more detail at https://dtp.cancer.gov/discovery_development/nci-60/default.htm.
Compounds with GIPRCNT values below 10 were considered active. Activity score was based on GIPRCNT using the following formula: […]
Score is 0 for GIPRCNT values of 100 or above, 50 for GIPRCNT values of 0, and 100 for GIPRCNT values of -100.
As to `O=C1C(N2CCOCC2)=C(I)C(=O)c2ncccc21`, the growth is 58.7% (inactive).

Take `CCN1CCN(CC(=O)Nc2nc3ccc(NCc4ccc(C)cc4)cc3s2)CC1`: the growth was 85.6% (inactive).

As for `CCCCC1=C(Br)C(=O)c2nc(C)ccc2C1=O`, the growth was 57.1% (inactive).

With `Nn1c(-c2ccc(Cl)cc2)nc2c(-c3ccc(Cl)cc3)nc3ccc(Cl)cc3c2c1=O`, the growth was 4.66% (active).

As to `Cc1ccc(NC(=O)N/C(N)=N/c2nc(=O)c3ccccc3s2)cc1`, the growth is 102% (inactive).

As to `CCCc1cc(C(N)=S)ccn1`, the growth was 102% (inactive).

For `COc1ccc(-c2[nH]c3ccccc3c2-c2ccc(OC)cc2)cc1`, the growth was 65.3% (inactive).

`C[C@@H]1CC[C@@H]2[C@@H]1[C@H](OC(=O)/C=C/c1ccccc1)[C@]1(c3ccccc3)C[C@@H](NC(=O)CO)[C@@]2(C)O1`: the growth was 79.1% (inactive).

For `CN(Cc1ccccc1)c1nc(Cl)c(C2CC(c3ccc4c(c3)OCO4)=NN2c2cc(Cl)cc(Cl)c2)s1` (stereo not given), the growth is 97% (inactive).

`O=C(CCCCCCCCC(=O)N/N=C\c1ccccc1O)N/N=C\c1ccccc1O`: the growth was 14.7% (inactive).

Take `O=C(N/N=C/c1ccc(O)cc1O)c1cccc(Nc2ccnc(C(F)(F)F)c2)c1`: the growth was 30.3% (inactive).

Regarding `COc1ccc(Oc2nc(Nc3ccc(N4CCOCC4)cc3)ncc2NC(=O)c2cccc(C(F)(F)F)c2)cc1`, the growth is 79.9% (inactive).

With `CC[C@]12CN3CCc4c([nH]c5ccccc45)[C@@](C(=O)OC)(c4cc5c(cc4OC)N(C)[C@H]4[C@@](O)(C(=O)OC)[C@H](OC(C)=O)[C@]6(CC)C=CCN7CC[C@]54[C@@H]76)CC(C3)[C@H]1O2` (stereo not given in full), the growth is 40.5% (inactive).

For the compound `Cc1ccc(C(=O)Nc2ccc(CN3CCN(C)CC3)c(C(F)(F)F)c2)cc1C#Cc1cnc(N)cc1C#N`, the growth was -85.7% (active).

In the case of `CN1C(=O)/C(=C/c2ccc(C(=O)Nc3ncc(Cc4ccccc4Cl)s3)cc2)SC1=S`, the growth is 52.1% (inactive).

Take `C#Cc1cc(C(=O)Nc2ccc(CN3CCN(C)CC3)c(C(F)(F)F)c2)ccc1C`: the growth was 92.2% (inactive).

Take `Nc1ccccc1SC(CC(=O)c1ccccc1)c1ccc([N+](=O)[O-])cc1` (stereo not given): the growth is 99.8% (inactive) and 93.6% (inactive).

For `C=C1CC[C@@H]2[C@](C)(COC(C)=O)[C@H](OC(C)=O)CC[C@@]2(C)[C@@H]1CC(Nc1ccc(S(=O)(=O)Nc2nccs2)cc1)C1=CCOC1=O` (stereo not given in full), the growth is -46.6% (active).

Turning to `CC[C@]1(O)CC2CN(CCc3c([nH]c4ccccc34)C(C(=O)OC)(c3cc4c(cc3OC)N(C=O)[C@H]3[C@@](O)(C(=O)OC)[C@H](OC(C)=O)[C@]5(CC)[C@@H]6C[C@@H]6CN6CC[C@]43[C@@H]65)C2)C1` (stereo not given in full), the growth was 30.9% (inactive).

For the compound `COc1ccc(/C=C/C(=O)c2cc3c(N)c(C(=O)Nc4ccccc4)sc3nc2C)cc1`, the growth was 31.4% (inactive).

Take `Cn1ccnc1CN1CCSC(C(=O)Nc2ccccc2)C1` (stereo not given): the growth was 93.2% (inactive).

As to `CCOC(=O)c1nnn(Cc2cc(=O)oc3c2ccc2ccccc23)c1C`, the growth is 97.9% (inactive).

For the compound `COc1ccc(-c2csc(NC(=O)CN3CCN(CCO)CC3)n2)cc1NS(=O)(=O)c1cccc2c(N(C)C)cccc12`, the growth is 87% (inactive).

As for `C=C(C)[C@@H]1CC[C@]2(C(=O)N3CCN(C)CC3)CC[C@]3(C)[C@H](CC[C@@H]4[C@@]5(C)CC(CCCNC(C)=O)(CCCNC(C)=O)[C@H](OC(C)=O)C(C)(C)[C@@H]5CC[C@]43C)[C@@H]12`, the growth was 101% (inactive).

On to `O=C1C=CC(=O)N1c1ccc2ccccc2c1`, for which the growth is 38% (inactive) and 50.3% (inactive).

Consider `Cc1c(CC(=O)OCCO)cc(-c2ccc(Cl)cc2)n1-c1ccccc1`, for which the growth was 100% (inactive).

Consider `C#CCOCC1CN(C)C(=O)O1` (stereo not given), for which the growth is 105% (inactive).

Regarding `COc1ccc(C(CC(=O)c2ccc3c(c2)OCO3)C(=O)O)cc1OC` (stereo not given), the growth is 118% (inactive) and 98.7% (inactive).

With `COC(=O)c1nc(-c2ccc(C)cc2)oc1S(=O)(=O)c1ccc(Cl)cc1`, the growth was 80.4% (inactive).

Turning to `CN1C(=O)N(C)C2(c3ccccc3)N(CC(=O)Nc3ccccc3O)C(=O)NC12c1ccccc1` (stereo not given), the growth was 102% (inactive).

On to `O=C(NNc1ccccc1)C1CCCN1` (stereo not given), for which the growth was 20% (inactive).

In the case of `Cc1cnc(C(=O)NNc2nc3sc4c(c3c(=O)[nH]2)C(C)CCC4)cn1` (stereo not given), the growth is 11.8% (inactive).

With `CCC(=C(c1ccc(OCCCN(C)C)cc1)c1ccc(OCCCN(C)C)cc1)c1ccc(Cl)cc1`, the growth was -95.8% (active).

`CC1(C)C(N)=Nc2cc(OCCCCN3Cc4ccccc4C3)c(OCC3CC3)cc21`: the growth was 87.8% (inactive).

Consider `COc1ccc(-c2cc(=O)c3c(O)cc(O)cc3o2)cc1`, for which the growth was 97.5% (inactive) and 97.2% (inactive).

Take `O=C(Nc1ncc(Cc2cccc(C(F)(F)F)c2)s1)c1ccc(-n2cnnn2)cc1`: the growth is 32% (inactive).

On to `COc1ccc2nc3cc(Cl)ccc3c(NCCCNCCC(C)O)c2c1` (stereo not given), for which the growth is -1.05% (active).

For the compound `O=C(/C=C/C12c3ccccc3C(c3ccccc31)C1C(=O)NC(=O)C12)c1ccncc1` (stereo not given), the growth is 23.7% (inactive).

Regarding `CC(=O)N1N=C(c2ccc(Nc3nc(Nc4ccc(F)cc4)nc(Nc4ccc(Cl)cc4)n3)cc2)CC1c1ccc(N(C)C)cc1` (stereo not given), the growth was 61.8% (inactive).

Regarding `Clc1ccc(/C=N\N2CCCCCC2)cc1`, the growth was 99.5% (inactive) and 102% (inactive).

Values taken from PubChem BioAssay (NCI).
